The source of these data is PubChem BioAssay (Tox21).

“And” between values parts separate entries of the source, which are not always exact repeats. Equal values may be shown once. Inconclusive results are not listed. Entries that show only a call come without a potency. Unmarked numbers belong to inactive results. The source made the active and inactive calls. Calls follow the shape of the dose curve; as a rule, active = well fitted inhibition curve with a large enough effect in the signal ratio in the repeat runs; inconclusive = weak or mixed curves, or effect the other way; inactive = flat fitted curve, though single readings scatter; the % refers to the signal ratio.
Potency is read from the fitted curve at half-maximal effect.

This test can be described thus: qHTS assay for small molecule disruptors of the mitochondrial membrane potential (AID 720635). The settings on record: HepG2 mitochondrial membrane potential, Mito-MPS dye ratio; series mostly up to 83.2 µM; ratio activity, negative = MMP loss: at the top concentration. The source says:
U.S. Tox21 Program National Center for Advancing Translational Sciences [NCATS] NIH Chemical Genomics Center [NCGC] U.S. Environmental Protection Agency [EPA] National Institutes of Environmental Health Sciences [NIEHS] National Toxicology Program [NTP] U.S. Food and Drug Administration [FDA] Tox21 Assay Overview: Mitochondrial membrane potential (MMP), one of the parameters for mitochondrial function, is generated by mitochondrial electron transport chain that creates an electrochemical gradient by a series of redox reactions. This gradient drives the synthesis of ATP, a crucial molecule for various cellular processes. Measuring MMP in living cells is commonly used to assess the effect of chemicals on mitochondrial function. […] The dye accumulates in the mitochondria of healthy cells as aggregates, with red fluorescence. The mitochondrial potential collapses and the dye can no longer accumulate in the mitochondria and remains in the cytoplasm in monomers, with green fluorescence.
Tox21 Assay Protocol Summary: 2,000 HepG2 cells in 5 uL/well were dispensed into black, clear-bottom 1536-well plates using a Multidrop Combi (Thermo Scientific) dispenser. The assay plates were incubated overnight at 37C to allow cells to attach to the wells, followed by the transfer of 23 nL compound or DMSO vehicle by a pin tool (Kalypsys). The plates were incubated for 1 hr at 37C and 5% CO2, followed by the addition of 5 uL of 2X Mito-MPS dye (BD Biosciences) into each well using Flying Reagent Dispenser (Aurora Discovery) and then following 30 min incubation at 37C. Fluorescence intensity (490nm excitation and 535nm emission for monomers; and 540nm excitation and 590nm emissions for aggregates) was measured using an Envision plate reader.
(qHTS replaces the single test concentration by a dilution series.)
Take `CCCN(CCC)S(=O)(=O)c1ccc(C(=O)O)cc1`: the Potency result was “inactive”.
Regarding `CCOc1ccc(NC(=O)CC(C)O)cc1` (stereo not given), the “ratio activity, negative = MMP loss” value is 3.1%.
Consider `O=C1NC(=O)c2ccccc21`, for which the Potency result is “inactive”.
On to `Oc1ccc(/C=C/c2cc(O)cc(O)c2)cc1`, for which the Potency is 2.11 µM (active) and 692 nM (active) and 969 nM (active).
The same measure, in the same setting: for `O=C(O)CCC(=O)O` the value was “inactive”.
As for `O=NO`, the “ratio activity, negative = MMP loss” value was -14%.
`O=C(O)c1[nH]n(-c2ccc(S(=O)(=O)O)cc2)c(=O)c1N=Nc1ccc(S(=O)(=O)O)cc1`: the Potency entry is “inactive”.
`CCC1(c2ccccc2)C(=O)NCNC1=O`: the Potency entry was “inactive”.
Same read-out and setting: for `CCCCC(CC)COC(=O)/C=C/c1ccc(OC)cc1` (stereo not given) the value was 54.2 µM (active).
As to `O=C(C1CCCCC1)N1CC(=O)N2CCc3ccccc3C2C1` (stereo not given), the “ratio activity, negative = MMP loss” value was -22.6%.
Turning to `CCCCCCCCCCCCCCCC(=O)O`, the Potency entry is “inactive”.
As for `CC(O)CN(CCN(CC(C)O)CC(C)O)CC(C)O` (stereo not given), the “ratio activity, negative = MMP loss” value is 5.09%.
Consider `C1N2CN3CN1CN(C2)C3`, for which the Potency entry was “inactive”.
For `CC(=O)OCC(COC(C)=O)OC(C)=O`, the Potency result is “inactive”.
Same read-out and setting: in the case of `O=S(=O)(O)c1ccc2cc(O)ccc2c1` it was “inactive”.
On the same count and under the same terms, for `CC(C)(Oc1ccc(C2CC2(Cl)Cl)cc1)C(=O)O` (stereo not given) the value was “inactive”; for `Nc1ccc(C(=O)O)cc1`, “inactive”.
Turning to `Cc1cc(=O)[nH]c(=S)[nH]1`, the Potency entry was “inactive”.
Regarding `OCCc1ccccc1`, the “ratio activity, negative = MMP loss” value is 12.2%.
With `CC(C)[C@@H]1CC[C@@H](C)C[C@H]1O`, the Potency entry was “inactive”.
`NC(=O)c1cnccn1`: the Potency entry was “inactive”.
In the case of `O=C(O)c1cc(N=Nc2ccc(S(=O)(=O)Nc3ccccn3)cc2)ccc1O`, the “ratio activity, negative = MMP loss” value was 18.2%.
Consider `CC(O)C(=O)O` (stereo not given), for which the Potency entry is “inactive”.
Still for that read-out and setting: for `Cc1noc(NS(=O)(=O)c2ccc(N)cc2)c1C` the value was “inactive”; for `O=C1CN(/N=C/c2ccc([N+](=O)[O-])o2)C(=O)N1`, 21.1 µM (active) and 21.6 µM (active) and 21.7 µM (active); for `Nc1ccc(S(=O)(=O)Nc2nccs2)cc1`, “inactive”.
On the same count and under the same terms, for `Cc1ccc(O)cc1` the value was “inactive”; for `O=C(O)c1cccnc1`, “inactive”.
The same measure, in the same setting: in the case of `Cc1ccc(C)c(OCCCC(C)(C)C(=O)O)c1` it was “inactive”; in that of `O=C(O)CCCCCCCC(=O)O`, “inactive”.
As to `CC(O)CO` (stereo not given), the Potency entry was “inactive”.
Turning to `c1ccc2[nH]ccc2c1`, the Potency result was “inactive”.
On to `O=C(O)CS`, for which the Potency entry was “inactive”.
For the compound `COc1ccc2[nH]cc(CCNC(C)=O)c2c1`, the Potency result was “inactive”.
Same read-out and setting: in the case of `NC(N)=O` it was “inactive”.
As to `CNC[C@H](O)c1cccc(O)c1`, the “ratio activity, negative = MMP loss” value was 7.5%.
As for `Nc1ccc(S(=O)(=O)c2ccc(N)cc2)cc1`, the Potency entry was “inactive”.
As to `NC(=O)NC1NC(=O)NC1=O` (stereo not given), the Potency result is “inactive”.
In the case of `NNC(=O)c1ccncc1`, the “ratio activity, negative = MMP loss” value is 6.96% [at 95.3 µM].
Consider `Cc1cn([C@H]2C[C@H](N=[N+]=[N-])[C@@H](CO)O2)c(=O)[nH]c1=O`, for which the Potency result was “inactive”.
